What was measured:
Experiment in all cases: log2 ratio of Biotin-Ahx-Ub-VS probe labelling (fragment/DMSO); higher = less target engagement (more negative = stronger competition), active = hit call of the paper (q ≤ 0.05, log2 ratio ≤ -1)
Conditions in all cases: compound concentration: 200 uM; treatment time: 3 h
[1] = biological target: T1, USP19 (UniProt O94966)
T1 sequence (whole entry): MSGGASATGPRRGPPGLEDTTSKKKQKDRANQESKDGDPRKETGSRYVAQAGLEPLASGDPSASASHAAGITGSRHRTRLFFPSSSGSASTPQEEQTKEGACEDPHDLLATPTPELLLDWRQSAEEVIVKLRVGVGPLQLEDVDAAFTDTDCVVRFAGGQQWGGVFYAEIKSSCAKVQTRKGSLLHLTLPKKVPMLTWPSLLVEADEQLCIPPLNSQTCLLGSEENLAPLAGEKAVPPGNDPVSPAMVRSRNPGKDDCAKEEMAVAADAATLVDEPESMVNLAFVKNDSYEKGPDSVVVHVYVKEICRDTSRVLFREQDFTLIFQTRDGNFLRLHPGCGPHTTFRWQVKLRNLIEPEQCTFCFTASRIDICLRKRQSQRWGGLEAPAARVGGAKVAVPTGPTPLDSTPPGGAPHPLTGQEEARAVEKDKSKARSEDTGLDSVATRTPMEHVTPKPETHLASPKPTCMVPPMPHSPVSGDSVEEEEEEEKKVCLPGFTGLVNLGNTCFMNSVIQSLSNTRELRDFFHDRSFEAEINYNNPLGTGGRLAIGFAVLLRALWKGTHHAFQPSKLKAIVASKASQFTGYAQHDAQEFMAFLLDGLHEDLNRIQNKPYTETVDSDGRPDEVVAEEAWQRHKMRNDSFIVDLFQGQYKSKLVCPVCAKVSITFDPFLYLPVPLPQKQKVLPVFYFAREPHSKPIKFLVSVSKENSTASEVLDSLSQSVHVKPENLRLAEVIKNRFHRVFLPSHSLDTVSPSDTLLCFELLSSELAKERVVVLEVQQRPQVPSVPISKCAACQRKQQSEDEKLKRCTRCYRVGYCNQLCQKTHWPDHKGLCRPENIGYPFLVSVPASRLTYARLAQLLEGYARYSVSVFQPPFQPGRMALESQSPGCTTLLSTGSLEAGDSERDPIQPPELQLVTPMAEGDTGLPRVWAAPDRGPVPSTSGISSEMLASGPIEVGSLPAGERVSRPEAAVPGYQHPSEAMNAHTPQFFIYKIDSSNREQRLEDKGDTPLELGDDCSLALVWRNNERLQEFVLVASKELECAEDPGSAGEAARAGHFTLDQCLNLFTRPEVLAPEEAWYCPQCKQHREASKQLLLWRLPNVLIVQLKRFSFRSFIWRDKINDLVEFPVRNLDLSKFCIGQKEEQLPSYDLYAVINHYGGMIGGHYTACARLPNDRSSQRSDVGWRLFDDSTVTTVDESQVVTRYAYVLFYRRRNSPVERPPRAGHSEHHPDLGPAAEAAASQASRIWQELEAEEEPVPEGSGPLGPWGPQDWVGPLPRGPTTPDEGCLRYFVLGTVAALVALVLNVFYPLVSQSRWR
Summary of the method: (§1)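 HEK293T lysate, 495 µg per sample in Tris/CHAPS/IGEPAL buffer with protease inhibitors, was treated in triplicate with fragment at 200 µM or vehicle for 3 h and then with Biotin-Ahx-Ub-VS at 0.5 µM final for 1 h. Labelled DUBs were NeutrAvidin-enriched, digested with LysC and trypsin, and run by diaPASEF LC-MS/MS. Spectronaut label-free quantities were global-median-normalised, and values are average log2 fragment/vehicle ratios by unpaired t-test on proteins with ≥2 unique peptides.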

[2] = biological target: T2, USP22 (UniProt Q9UPT9)
T2 sequence (whole entry): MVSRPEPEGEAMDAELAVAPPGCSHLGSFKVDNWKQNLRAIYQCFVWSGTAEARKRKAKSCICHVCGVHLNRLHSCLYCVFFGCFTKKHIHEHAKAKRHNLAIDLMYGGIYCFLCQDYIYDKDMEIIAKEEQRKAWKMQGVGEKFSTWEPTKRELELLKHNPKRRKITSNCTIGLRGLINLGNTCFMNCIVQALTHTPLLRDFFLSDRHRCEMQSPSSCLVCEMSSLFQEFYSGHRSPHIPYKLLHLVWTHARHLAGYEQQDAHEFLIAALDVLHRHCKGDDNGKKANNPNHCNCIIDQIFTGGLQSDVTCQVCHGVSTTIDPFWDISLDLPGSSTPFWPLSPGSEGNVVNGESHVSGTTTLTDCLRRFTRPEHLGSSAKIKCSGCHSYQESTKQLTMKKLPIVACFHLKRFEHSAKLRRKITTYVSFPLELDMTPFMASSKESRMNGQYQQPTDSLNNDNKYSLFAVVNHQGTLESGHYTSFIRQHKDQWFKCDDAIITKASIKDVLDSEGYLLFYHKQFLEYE
Summary of the method: as §1

[3] = biological target: USP24 (UniProt Q9UPU5)
Summary of the method: as §1

[4] = biological target: T3, USP25 (UniProt Q9UHP3)
T3 sequence (whole entry): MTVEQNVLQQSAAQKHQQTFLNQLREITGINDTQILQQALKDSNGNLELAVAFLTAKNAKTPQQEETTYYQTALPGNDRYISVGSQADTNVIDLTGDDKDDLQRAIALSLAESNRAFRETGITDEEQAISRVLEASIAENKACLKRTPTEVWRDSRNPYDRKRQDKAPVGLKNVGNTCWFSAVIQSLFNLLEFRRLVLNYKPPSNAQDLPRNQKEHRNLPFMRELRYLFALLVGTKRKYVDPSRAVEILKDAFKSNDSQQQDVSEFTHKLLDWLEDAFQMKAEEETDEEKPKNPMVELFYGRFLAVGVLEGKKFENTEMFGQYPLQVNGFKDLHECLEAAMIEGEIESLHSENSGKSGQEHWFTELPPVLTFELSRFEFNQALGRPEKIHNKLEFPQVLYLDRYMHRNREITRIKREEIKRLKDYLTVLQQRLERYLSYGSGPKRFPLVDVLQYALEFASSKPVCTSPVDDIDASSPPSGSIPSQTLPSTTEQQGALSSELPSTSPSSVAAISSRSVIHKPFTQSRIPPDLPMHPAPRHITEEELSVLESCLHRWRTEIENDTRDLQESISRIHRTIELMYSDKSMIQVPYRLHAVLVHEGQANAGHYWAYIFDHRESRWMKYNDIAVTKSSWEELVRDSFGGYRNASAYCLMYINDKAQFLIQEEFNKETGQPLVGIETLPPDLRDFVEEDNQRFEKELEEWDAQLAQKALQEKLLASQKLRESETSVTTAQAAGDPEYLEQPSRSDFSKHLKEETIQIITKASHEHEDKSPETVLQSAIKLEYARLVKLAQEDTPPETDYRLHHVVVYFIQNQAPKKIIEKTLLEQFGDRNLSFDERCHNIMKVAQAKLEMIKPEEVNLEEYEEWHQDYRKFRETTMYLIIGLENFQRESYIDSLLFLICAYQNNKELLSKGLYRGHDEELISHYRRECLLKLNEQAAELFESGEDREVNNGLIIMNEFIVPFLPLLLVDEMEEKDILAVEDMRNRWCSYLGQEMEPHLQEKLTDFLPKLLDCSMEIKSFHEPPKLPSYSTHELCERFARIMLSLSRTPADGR
Summary of the method: as §1

[5] = biological target: T4, USP28 (UniProt Q96RU2)
T4 sequence (whole entry): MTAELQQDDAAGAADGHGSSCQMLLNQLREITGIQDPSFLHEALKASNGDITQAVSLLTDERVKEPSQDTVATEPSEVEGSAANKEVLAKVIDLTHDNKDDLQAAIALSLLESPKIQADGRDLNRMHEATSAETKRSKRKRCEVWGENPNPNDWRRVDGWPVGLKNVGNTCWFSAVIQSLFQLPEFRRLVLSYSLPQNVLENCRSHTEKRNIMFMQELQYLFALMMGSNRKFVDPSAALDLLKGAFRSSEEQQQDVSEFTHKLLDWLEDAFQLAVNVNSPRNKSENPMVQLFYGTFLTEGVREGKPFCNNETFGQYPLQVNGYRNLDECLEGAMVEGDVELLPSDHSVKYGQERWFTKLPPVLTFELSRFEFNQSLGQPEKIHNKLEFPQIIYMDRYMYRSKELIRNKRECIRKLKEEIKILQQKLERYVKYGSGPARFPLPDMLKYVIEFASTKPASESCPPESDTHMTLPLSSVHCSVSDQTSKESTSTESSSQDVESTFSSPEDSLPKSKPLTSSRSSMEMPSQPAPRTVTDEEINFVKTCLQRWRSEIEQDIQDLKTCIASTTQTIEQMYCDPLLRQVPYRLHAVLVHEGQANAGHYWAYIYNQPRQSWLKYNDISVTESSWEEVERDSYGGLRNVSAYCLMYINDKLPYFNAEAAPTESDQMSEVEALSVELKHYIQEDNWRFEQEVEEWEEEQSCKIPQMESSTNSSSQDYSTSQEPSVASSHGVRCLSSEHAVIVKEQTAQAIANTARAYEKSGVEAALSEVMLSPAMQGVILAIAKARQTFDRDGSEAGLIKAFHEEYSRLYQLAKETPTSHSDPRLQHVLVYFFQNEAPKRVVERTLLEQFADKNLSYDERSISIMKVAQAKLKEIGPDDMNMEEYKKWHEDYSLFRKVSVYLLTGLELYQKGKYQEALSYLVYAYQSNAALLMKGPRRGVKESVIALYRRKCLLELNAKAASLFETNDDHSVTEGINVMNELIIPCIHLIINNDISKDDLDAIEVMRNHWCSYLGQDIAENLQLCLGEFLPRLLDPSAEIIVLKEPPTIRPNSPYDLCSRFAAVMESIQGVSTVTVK
Summary of the method: as §1

Measured: log2 ratio of Biotin-Ahx-Ub-VS probe labelling

Chain of USP24 (Q9UPU5 whole entry): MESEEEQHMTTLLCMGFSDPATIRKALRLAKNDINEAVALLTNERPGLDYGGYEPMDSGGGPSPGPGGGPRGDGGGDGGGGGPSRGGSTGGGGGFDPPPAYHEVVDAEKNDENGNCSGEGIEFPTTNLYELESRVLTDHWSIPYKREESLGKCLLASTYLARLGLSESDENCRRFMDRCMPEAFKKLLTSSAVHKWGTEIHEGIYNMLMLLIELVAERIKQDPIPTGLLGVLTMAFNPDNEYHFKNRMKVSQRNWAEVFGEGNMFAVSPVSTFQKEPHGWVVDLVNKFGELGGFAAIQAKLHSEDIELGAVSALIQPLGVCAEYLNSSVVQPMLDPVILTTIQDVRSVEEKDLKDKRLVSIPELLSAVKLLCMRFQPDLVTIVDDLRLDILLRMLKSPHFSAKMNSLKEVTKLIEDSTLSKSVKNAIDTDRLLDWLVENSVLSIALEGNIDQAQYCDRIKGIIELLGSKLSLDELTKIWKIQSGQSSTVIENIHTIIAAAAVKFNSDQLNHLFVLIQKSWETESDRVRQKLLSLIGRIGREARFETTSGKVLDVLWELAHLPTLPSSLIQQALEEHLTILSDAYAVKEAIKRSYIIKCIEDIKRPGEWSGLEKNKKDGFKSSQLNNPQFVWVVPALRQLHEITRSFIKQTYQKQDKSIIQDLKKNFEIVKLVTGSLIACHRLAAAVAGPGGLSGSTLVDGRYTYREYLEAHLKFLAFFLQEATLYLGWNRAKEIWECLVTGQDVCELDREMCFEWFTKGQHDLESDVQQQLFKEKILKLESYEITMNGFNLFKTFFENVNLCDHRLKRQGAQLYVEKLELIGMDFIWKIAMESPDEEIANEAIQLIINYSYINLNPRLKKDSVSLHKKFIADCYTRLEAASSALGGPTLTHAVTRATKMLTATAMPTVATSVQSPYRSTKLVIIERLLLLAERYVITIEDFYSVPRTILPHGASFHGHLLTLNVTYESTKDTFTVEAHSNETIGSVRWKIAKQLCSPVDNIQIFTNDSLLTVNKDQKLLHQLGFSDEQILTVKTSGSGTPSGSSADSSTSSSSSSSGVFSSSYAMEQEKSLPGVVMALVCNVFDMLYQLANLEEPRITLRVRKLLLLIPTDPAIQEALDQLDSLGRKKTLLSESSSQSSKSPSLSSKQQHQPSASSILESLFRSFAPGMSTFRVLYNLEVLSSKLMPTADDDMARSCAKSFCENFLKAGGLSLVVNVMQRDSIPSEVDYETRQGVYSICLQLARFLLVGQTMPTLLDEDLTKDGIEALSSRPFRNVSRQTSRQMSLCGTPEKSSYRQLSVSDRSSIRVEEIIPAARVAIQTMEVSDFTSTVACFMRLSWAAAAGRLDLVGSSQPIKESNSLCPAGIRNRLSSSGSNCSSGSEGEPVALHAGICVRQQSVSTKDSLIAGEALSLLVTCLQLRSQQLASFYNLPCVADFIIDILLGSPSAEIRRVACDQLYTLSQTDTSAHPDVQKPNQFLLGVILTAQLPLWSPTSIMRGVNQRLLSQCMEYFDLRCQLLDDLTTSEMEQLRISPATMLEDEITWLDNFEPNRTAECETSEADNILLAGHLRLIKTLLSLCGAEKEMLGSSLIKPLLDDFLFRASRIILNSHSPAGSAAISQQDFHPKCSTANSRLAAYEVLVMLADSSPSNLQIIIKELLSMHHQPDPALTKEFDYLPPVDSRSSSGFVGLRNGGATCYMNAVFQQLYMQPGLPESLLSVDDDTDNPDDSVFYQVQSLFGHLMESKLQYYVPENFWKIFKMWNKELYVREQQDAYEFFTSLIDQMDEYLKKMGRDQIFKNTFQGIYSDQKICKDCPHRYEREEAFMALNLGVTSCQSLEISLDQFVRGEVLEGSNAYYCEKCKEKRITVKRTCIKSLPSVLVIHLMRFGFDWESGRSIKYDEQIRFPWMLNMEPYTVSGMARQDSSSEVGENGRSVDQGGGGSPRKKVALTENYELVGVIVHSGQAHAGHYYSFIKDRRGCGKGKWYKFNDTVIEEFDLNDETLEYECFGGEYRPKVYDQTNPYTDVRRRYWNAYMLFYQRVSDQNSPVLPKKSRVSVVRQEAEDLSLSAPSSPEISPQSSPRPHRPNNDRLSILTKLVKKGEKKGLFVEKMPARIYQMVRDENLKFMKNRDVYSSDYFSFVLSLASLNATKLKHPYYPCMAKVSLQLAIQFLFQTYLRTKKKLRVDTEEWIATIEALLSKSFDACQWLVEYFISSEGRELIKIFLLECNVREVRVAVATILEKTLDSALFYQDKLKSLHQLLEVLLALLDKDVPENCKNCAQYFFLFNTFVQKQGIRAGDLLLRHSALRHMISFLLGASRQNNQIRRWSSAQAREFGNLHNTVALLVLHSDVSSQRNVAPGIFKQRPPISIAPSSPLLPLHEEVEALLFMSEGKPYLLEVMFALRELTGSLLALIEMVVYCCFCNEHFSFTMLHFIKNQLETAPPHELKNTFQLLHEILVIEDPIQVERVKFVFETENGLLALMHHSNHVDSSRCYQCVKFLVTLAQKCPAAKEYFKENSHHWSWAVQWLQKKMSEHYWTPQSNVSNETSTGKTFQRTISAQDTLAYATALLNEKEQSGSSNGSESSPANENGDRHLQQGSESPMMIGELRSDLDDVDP

C/C(=C\CNC(=O)CCl)c1cnn(C)c1.Cl
inactive: [1] -0.404 | [2] 0.026 | [3] -0.203 | [4] -0.578 | [5] -0.395

From the supplement of paper PMC11732987, “Enantioselective OTUD7B fragment discovery through chemoproteomics screening and high-throughput optimisation” (Communications Chemistry, 2025)
